The results in this text go back to PMC4552634, “A New Set of Chemical Starting Points with Plasmodium falciparum Transmission-Blocking Potential for Antimalarial Drug Discovery” (PLoS ONE, 2015).

The whole screen tested about 13,000 compounds, of which about 3,200 (25%) showed an effect of 50% or more. The list shows a part of the results.

This assay deals with P. falciparum stage V gametocytes. On the set-up: BacTiter-Glo ATP luminescence viability of purified stage V gametocytes in 384-well plates, per cent inhibition versus DMSO. The following applies: 48 h, 5 µM; inhibitor.
For the molecule `Cc1cc(N2CCCC2)nc(Nc2ccc(NC(=O)CC(C)C)cc2)n1` [TCMDC-124715], the “% Inhibition” value is listed as 12.42%.

As for `Cc1cc(F)ccc1C1CCN(CCCCNC(=O)c2ccc(NC(=O)c3ccc(Cl)cc3)cc2)CC1` [TCMDC-138363], the “% Inhibition” value turned out to be 13.4%.

Regarding `C=CCOC(=O)N1CCC(CNCc2cccc(-c3cccc(-c4nc5ccccc5[nH]4)c3)c2)C1.O=C(O)C(F)(F)F` (centres unmarked) [TCMDC-133046], the “% Inhibition” value stood at -7.738%.

As for `Cc1ccc(-c2cc(C(=O)Nc3ccc(S(=O)(=O)N4CCOCC4)cc3)[nH]n2)c(O)c1C` [TCMDC-124306], the “% Inhibition” value came out at 74.46%.

Consider `Clc1cc(Nc2ncnc3sc(C#C[C@H]4CCCN4)cc23)ccc1OCc1cccnc1Cl` [TCMDC-134849], for which the “% Inhibition” value is recorded as 8.343%.

Regarding `c1ccc(CN2CCC(NCc3ccc(-c4ccc(CNCc5cccnc5)cn4)cc3)CC2)cc1` [TCMDC-141613], the “% Inhibition” value is reported as -15.37%.

As to `COc1ccc(C(=O)N2CCC(C(=O)NC(C)c3ccc(-n4ccnc4)cc3)CC2)c2ccccc12` (stereo not drawn) [TCMDC-124603], the “% Inhibition” value was -15.82%.

Regarding `CCCCCCCCN1CCN(CCCCCCNc2c3ccccc3nc3ccccc23)CC1` [TCMDC-138015], the “% Inhibition” value was determined as 122.1%.

As to `COc1ccccc1-c1cccc2c(NC(=O)Nc3ccc4nccc(N5CCN(C)CC5)c4c3)ccnc12` [TCMDC-139384], the “% Inhibition” value is -27.38%.

As for `Cc1cc(C(=O)CN2C(=O)NC3(CCCc4ccccc43)C2=O)c(C)n1Cc1ccc(F)cc1` (stereo not drawn) [TCMDC-125057], the “% Inhibition” value was -27.15%.

As to `CC1c2cccc(O)c2CCN1CCc1ccc(Cl)c(Cl)c1` (stereo not drawn) [TCMDC-138976], the “% Inhibition” value was -24.59%.

Consider `CCN(CC)C(=NCCCCCCN=C(NC(=N)c1ccc(Cl)cc1)N(CC)CC)NC(=N)c1ccc(Cl)cc1` [TCMDC-131806], for which the “% Inhibition” value turned out to be 117.9%.

`C[C@H]1CN(Cc2cccc(-c3cc(CNC(=O)c4cccc(CN5CCN(CCOc6ccccc6)CC5)c4)ccc3F)c2)CCN1` [TCMDC-136210]: the “% Inhibition” value came out at 110.3%.

As to `C[C@@H]1C[C@@H]([C@H](O)CC2CC(=O)NC(=O)C2)C(=O)[C@@H](C)C1` [TCMDC-125838], the “% Inhibition” value was found to be 50.08%.

As to `Oc1ccc(CNCC2CCN(CC3CCCCC3)CC2)cc1` [TCMDC-141676], the “% Inhibition” value is on record as -27.61%.

Take `CCOC(=O)c1cc(Cl)cc(Cl)c1OCCCON1C(N)=NC(N)=NC1(C)C` [TCMDC-131703]: the “% Inhibition” value stood at 21.46%.

Turning to `O=C(NC1CCCCN(Cc2ccccc2O)C1)c1ccc(Cl)c(Cl)c1` (stereo not drawn) [TCMDC-141736], the “% Inhibition” value worked out at -19.06%.

Turning to `Cc1cc(CN2CCC(N3CC(c4ccccc4)(c4ccccc4)OCC3=O)C2)ccc1O` (centres unmarked) [TCMDC-136340], the “% Inhibition” value is on record as -6.883%.

Regarding `CS(=O)(=O)CCOCc1ccc(-c2ccc3ncnc(Nc4ccc(OCc5cccc(F)c5)c(Cl)c4)c3c2)o1` [TCMDC-138529], the “% Inhibition” value is reported as -28.77%.

Take `CO/C(=C\C=C\c1cc2cc(Cl)c(Cl)cc2[nH]1)C(=O)NCCCN1CCN(c2cccc(CCCO)c2)CC1` [TCMDC-139412]: the “% Inhibition” value is reported as 14.82%.

As to `Cc1ccc2nc(Nc3ccc(Nc4nc5ccc(C)cc5[nH]4)c(C)c3)[nH]c2c1` [TCMDC-131952], the “% Inhibition” value was determined as -70.19%.

Regarding `O=S(=O)(NCCN1CCCC1)c1ccc(-c2ccc(CNCc3ccccc3)cc2)s1` [TCMDC-132233], the “% Inhibition” value is 71.01%.

Consider `Brc1ccc(Nc2ccnc3cc(-c4nccs4)ccc23)cc1Oc1ccnc2cc(-c3nccs3)ccc12` [TCMDC-138299], for which the “% Inhibition” value turned out to be 0.7997%.

In the case of `Cc1cc(C(=O)CN2C(=O)NC(C)(c3ccc4ccccc4c3)C2=O)c(C)n1Cc1ccco1` (stereo not drawn) [TCMDC-125044], the “% Inhibition” value came to -21.37%.

Regarding `COc1cc2c(cc1C(F)(F)F)N(C(=O)Nc1cc(OC(F)(F)F)cc(-c3cccnc3)c1)CC2` [TCMDC-139046], the “% Inhibition” value was found to be -1.066%.

For the molecule `O=C(CCc1cnc[nH]1)Nc1ccc(-c2cccc(-c3nc4ccccc4[nH]3)c2)cc1` [TCMDC-132150], the “% Inhibition” value is 3.081%.

As for `CC(C)NCc1cccc(-c2cccc(-c3nc4ccc(F)cc4[nH]3)c2)c1` [TCMDC-132747], the “% Inhibition” value amounted to -26.37%.

Turning to `Cc1cccc2[nH]c(-c3cccc(-c4ccc(NC(=O)C(C)(C)c5ccccn5)cc4)c3)nc12` [TCMDC-137053], the “% Inhibition” value is 15.43%.

`COc1ccc(CCNC(C)Cc2ccc(C(=O)Nc3ccc(CC(C)NCCc4cccc(Cl)c4)cc3)cc2)cc1` (centres unmarked) [TCMDC-139750]: the “% Inhibition” value is 113.2%.

Regarding `CCCOc1cc(NC(=O)Nc2ccnc3ccccc23)cc(OCCC)c1` [TCMDC-139491], the “% Inhibition” value is 3.955%.

Regarding `Cc1nn(C2CCS(=O)(=O)C2)c(C)c1C1Nc2ccccc2C(=O)N1Cc1ccc2c(c1)OCO2` (centres unmarked) [TCMDC-125241], the “% Inhibition” value was found to be 62.63%.

For `Cc1cc2ncn(-c3nccc(NCc4ccc(F)c(C)c4)n3)c2cc1C` [TCMDC-135880], the “% Inhibition” value is given as 65.21%.

`CN(C)c1ccc(CN2CCC(NC(=O)c3ccc(-c4ccccc4Cl)s3)CC2)cc1` [TCMDC-134328]: the “% Inhibition” value was -0.5721%.

`CC1CN(Cc2csc(Nc3ccccc3)n2)CC(C)O1` (centres unmarked) [TCMDC-125078]: the “% Inhibition” value is on record as 46.05%.

On to `O=C(Nc1ccc(Cl)cc1)OCCn1nnnc1C(c1ccc(Cl)cc1)N1CCOCC1` (stereo not drawn) [TCMDC-124138], for which the “% Inhibition” value worked out at -11.24%.

For the molecule `Cc1ccc(NC(=O)c2ccc(CN3CCCN(Cc4cccc(O)c4)CC3)cc2)cc1C` [TCMDC-136427], the “% Inhibition” value is given as 11.16%.

Consider `Cc1cc(CNCC2CCC(CNCCCc3ccccc3)CC2)ccc1O` (centres unmarked) [TCMDC-140409], for which the “% Inhibition” value is 40.71%.

In the case of `COC(=O)c1cccc(CNCc2cccc(-c3ccc(-c4nc5cccc(C)c5[nH]4)cc3)c2)c1.O=C(O)C(F)(F)F` [TCMDC-132952], the “% Inhibition” value stood at 25.59%.

For the molecule `Cc1cccc2nc(-c3ccc(-c4ccc(CN5CCCC(O)C5)cc4)cc3)[nH]c12.O=C(O)C(F)(F)F` (stereo not drawn) [TCMDC-133826], the “% Inhibition” value worked out at 35.59%.

With `O=C(N[C@@H](Cc1cc(F)cc(F)c1)[C@H](O)CNCc1cccc(C(F)(F)F)c1)c1cc(C2CCCC2)cc(N2CCCC2=O)c1` [TCMDC-134677], the “% Inhibition” value is 4.624%.

For `COc1ccc(CNCC2CCC(CNCCc3ccccc3)CC2)cc1Cl` (centres unmarked) [TCMDC-140364], the “% Inhibition” value is given as -22.08%.

With `CC(C)CCN1CCC(Oc2ccc(NC(=O)c3ccc(F)cc3)cc2Cl)CC1` [TCMDC-133978], the “% Inhibition” value was 33.54%.

Turning to `COc1ccccc1-c1ccc(C(=O)NCC2CCCN(Cc3cccc(C(F)(F)F)c3)C2)s1` (centres unmarked) [TCMDC-134360], the “% Inhibition” value is 55.62%.

Regarding `CN(C(=O)C1(c2ccc(Cl)cc2)CC1)C1CCN(CCCCCNC(=O)/C=C/c2ccc(Cl)c(Cl)c2)CC1` [TCMDC-139987], the “% Inhibition” value is -12.99%.

Regarding `COc1ccc2ncc(F)c(CCN3CC(O)C(CNCc4ccccc4)C3)c2n1` (centres unmarked) [TCMDC-136498], the “% Inhibition” value came to 50.66%.

For `CN(C)CCNCc1ccc(-c2ccc3c(Nc4ccc(F)cc4Cl)ccnc3c2)o1` [TCMDC-138449], the “% Inhibition” value was found to be 71.06%.

As to `CCNc1cc(C(=O)N[C@@H](Cc2cc(F)cc(F)c2)[C@H](O)CNCc2cccc(C(F)(F)F)c2)cc(N2CCCCS2(=O)=O)c1` [TCMDC-134678], the “% Inhibition” value is -1.763%.

As for `CCC(CC)(Cc1ccccc1)NC(=O)[C@H](Cc1ccc(OC)c(OC)c1)Nc1ccc(C#N)c2ccccc12` [TCMDC-136638], the “% Inhibition” value was 82.88%.

Regarding `CC(C)CCN1CCC(Oc2ccc(NC(=O)c3ccco3)cc2Cl)CC1` [TCMDC-133976], the “% Inhibition” value is listed as 100.7%.

For `O=C(/C=C/c1ccc(C(F)(F)F)cc1)NCCCCCN1CCCN(C(=O)Nc2ccc(F)c(Cl)c2)CC1` [TCMDC-136107], the “% Inhibition” value was 77.99%.

For `COc1ccc(S(=O)(=O)NCCCC2CCN(CCCCCNC(=O)C=Cc3ccc(Cl)c(Cl)c3)CC2)cc1` [TCMDC-139587], the “% Inhibition” value is listed as 105.9%.

As to `O=C(Nc1ccccc1)N(Cc1cccc(-c2ccc(CNCc3ccc4c(c3)OCO4)cc2)c1)C1CCN(Cc2ccccc2)CC1` [TCMDC-140591], the “% Inhibition” value is 67.97%.

`CC(C)C[C@@H](C(=O)Nc1ccc(Cc2ccc(NC(=O)[C@H](CC(C)C)N(C)C(=O)OC(C)(C)C)cc2)cc1)N(C)C(=O)OC(C)(C)C` [TCMDC-131871]: the “% Inhibition” value is 6.615%.

As for `Cc1onc(-c2ccccc2)c1-c1nc(NCc2ccccc2Cl)no1` [TCMDC-134205], the “% Inhibition” value is recorded as -12.6%.

As to `Cc1[nH]c(C)c(-c2ccc(-c3ccc(Cl)cc3)nc2)c(=O)c1Br` [TCMDC-136159], the “% Inhibition” value was 67.06%.

For the molecule `FC(F)(F)c1ccc2nc(-c3cccc(-c4ccc(CNCc5ccccc5)cc4)c3)[nH]c2c1` [TCMDC-132712], the “% Inhibition” value is recorded as -50.86%.

Consider `Oc1ccc(CCNCc2ccc(OCc3ccccc3)c(OCc3ccccc3)c2)cc1` [TCMDC-131868], for which the “% Inhibition” value is recorded as 6.388%.

In the case of `O=C(Nc1cccc(CN2CCN(C(=O)c3cccc(F)c3)CC2)c1)c1cccs1` [TCMDC-136330], the “% Inhibition” value is given as 79.41%.

Regarding `COc1cc(Nc2nccc(N3CCC(NC(=O)Nc4ccc5c(c4)OCO5)C3)n2)cc(OC)c1OC` (centres unmarked) [TCMDC-133629], the “% Inhibition” value is recorded as -90.76%.

Consider `Cc1cccc(C)c1CNc1ccnc2cc(Br)ccc12` [TCMDC-132168], for which the “% Inhibition” value is -25.57%.

As to `Nc1nc(N)c2cc(Cc3ccccc3Cl)cnc2n1` [TCMDC-137918], the “% Inhibition” value is reported as -87.91%.

For the molecule `CC(Oc1c(C2CCN(CCCCNC(=O)c3ccc(-c4ccc(C#N)cc4)cc3)CC2)ccc2c1CCCC2)C(N)=O` (stereo not drawn) [TCMDC-134551], the “% Inhibition” value was 41.12%.

Turning to `CC(=O)N[C@H](C(=O)Nc1ccc(-c2ccc(-c3nc4cc(C(F)(F)F)ccc4[nH]3)s2)cc1)C(C)C` [TCMDC-136852], the “% Inhibition” value amounted to -48.64%.

With `O=C(NCc1ccccn1)C(c1cc2ccccc2o1)N1CCN(C(c2ccccc2)c2ccccc2)CC1` (stereo not drawn) [TCMDC-141024], the “% Inhibition” value is 9.637%.

Regarding `N=C(N)c1ccc(Nc2nccc(Nc3nc(-c4ccccc4)cs3)n2)cc1` [TCMDC-136090], the “% Inhibition” value is recorded as -20.73%.

With `COc1ccc(N2CCN(CCCCNC(=O)c3ccc(NC(=O)c4ccc(Cl)cc4)cc3)CC2)c(OC)c1` [TCMDC-138121], the “% Inhibition” value was found to be -18.96%.

For `O=C(/C=C/c1c(Cl)cccc1Cl)NC1CCC(CN2CCC(Cc3cc4ccccc4[nH]3)CC2)CC1` (centres unmarked) [TCMDC-140233], the “% Inhibition” value is 51.23%.

For `O=C(Nc1ccc(Cn2ncc(N3CCCNCC3)c(Cl)c2=O)cc1)Nc1cc(C(F)(F)F)cc(C(F)(F)F)c1` [TCMDC-133327], the “% Inhibition” value is on record as -39.39%.

By % Inhibition is commonly meant the relative decrease from the control value, in per cent.
